Drawing on publication PMC11006913, this text covers binding signal for 39 sequences.

ALX3, sequence (O95076 139-225 N203Q): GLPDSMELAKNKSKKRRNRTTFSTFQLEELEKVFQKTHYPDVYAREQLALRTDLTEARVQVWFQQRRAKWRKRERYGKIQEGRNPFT
HOXA2, sequence (O43364 129-215 R185K): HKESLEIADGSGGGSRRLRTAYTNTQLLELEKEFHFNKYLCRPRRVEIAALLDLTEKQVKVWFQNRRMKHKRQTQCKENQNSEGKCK
HOXC9, sequence (P31274 178-260 R193K): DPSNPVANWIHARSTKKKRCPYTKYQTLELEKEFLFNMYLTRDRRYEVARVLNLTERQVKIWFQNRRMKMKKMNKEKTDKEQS

For the first assay, the target named is MSX2 (Homo sapiens, UniProt P35548 130-214, R199I). The assay can be described thus: PBM; 200 nM protein, PBS. The conditions noted are these: dsDNA, one strand shown.
MSX2 (Homo sapiens, UniProt P35548 130-214, R199I), sequence (P35548 130-214 R199I): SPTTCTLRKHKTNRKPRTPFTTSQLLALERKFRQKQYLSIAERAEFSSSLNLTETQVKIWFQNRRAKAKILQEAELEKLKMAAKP
Consider CGGGCCAG, for which the binding signal is 9.53 upbm affinity estimate (log intensity, higher = more binding, comparable within an allelic series).

Take TCGGGCCA: the binding signal was 9.6 upbm affinity estimate (log intensity, higher = more binding, comparable within an allelic series).

Consider CACAATTA, for which the binding signal is 12.1 upbm affinity estimate (log intensity, higher = more binding, comparable within an allelic series).

As to GCGTCGCC, the binding signal is 9.45 upbm affinity estimate (log intensity, higher = more binding, comparable within an allelic series).

On to CTCCACGC, for which the binding signal was 9.56 upbm affinity estimate (log intensity, higher = more binding, comparable within an allelic series).

For CGCGGGAG, the binding signal was 9.38 upbm affinity estimate (log intensity, higher = more binding, comparable within an allelic series).

For the sequence AGTAATAA, the binding signal is 11.4 upbm affinity estimate (log intensity, higher = more binding, comparable within an allelic series).

Another assay has as its target ALX3 (Homo sapiens, UniProt O95076 139-225, N203Q). Nature of the assay: PBM; 200 nM protein, PBS. The conditions noted are these: dsDNA, one strand shown.
As to AGGTGGGG, the binding signal was 7.84 upbm affinity estimate (log intensity, higher = more binding, comparable within an allelic series).

For the sequence CCCCCCTC, the binding signal is 7.49 upbm affinity estimate (log intensity, higher = more binding, comparable within an allelic series).

For CCTCCCAG, the binding signal was 7.74 upbm affinity estimate (log intensity, higher = more binding, comparable within an allelic series).

For another assay, the target named is HOXD13 (Homo sapiens, UniProt P35453 263-343, T313R). Nature of the assay: PBM; 200 nM protein, PBS. The conditions noted are these: dsDNA, one strand shown.
HOXD13 (Homo sapiens, UniProt P35453 263-343, T313R), sequence (P35453 263-343 T313R): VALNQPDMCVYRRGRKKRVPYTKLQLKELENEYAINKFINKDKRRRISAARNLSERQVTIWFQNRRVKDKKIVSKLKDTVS
As for AGGGGCTC, the binding signal was 9.61 upbm affinity estimate (log intensity, higher = more binding, comparable within an allelic series).

As to TCGGGCCA, the binding signal is 9.55 upbm affinity estimate (log intensity, higher = more binding, comparable within an allelic series).

CCCCCCTC: the binding signal is 8.92 upbm affinity estimate (log intensity, higher = more binding, comparable within an allelic series).

With ACGATAAA, the binding signal is 10.1 upbm affinity estimate (log intensity, higher = more binding, comparable within an allelic series).

Turning to CTTATAAA, the binding signal is 10.7 upbm affinity estimate (log intensity, higher = more binding, comparable within an allelic series).

Consider GCAGCGCC, for which the binding signal is 9.55 upbm affinity estimate (log intensity, higher = more binding, comparable within an allelic series).

Turning to CCCCCCAC, the binding signal is 9.08 upbm affinity estimate (log intensity, higher = more binding, comparable within an allelic series).

Regarding CTGCCTCC, the binding signal was 9.53 upbm affinity estimate (log intensity, higher = more binding, comparable within an allelic series).

On to AGCCGTGG, for which the binding signal was 9.67 upbm affinity estimate (log intensity, higher = more binding, comparable within an allelic series).

As for ATTTAATA, the binding signal is 10.9 upbm affinity estimate (log intensity, higher = more binding, comparable within an allelic series).

In the case of CCCTGCGG, the binding signal was 9.39 upbm affinity estimate (log intensity, higher = more binding, comparable within an allelic series).

On to GGAGAACC, for which the binding signal was 9.57 upbm affinity estimate (log intensity, higher = more binding, comparable within an allelic series).

For the next assay, the target named is PITX2 (Homo sapiens, UniProt Q99697 72-157). Nature of the assay: PBM; 200 nM protein, PBS. The conditions noted are these: dsDNA, one strand shown.
Regarding CCTACTCG, the binding signal is 8.18 upbm affinity estimate (log intensity, higher = more binding, comparable within an allelic series).

AGATTAAA: the binding signal was 12.3 upbm affinity estimate (log intensity, higher = more binding, comparable within an allelic series).

As to GCAGCGCC, the binding signal is 7.75 upbm affinity estimate (log intensity, higher = more binding, comparable within an allelic series).

A further assay has as its target HOXC9 (Homo sapiens, UniProt P31274 178-260, R193K). The assay can be described thus: PBM; 200 nM protein, PBS. The conditions noted are these: dsDNA, one strand shown.
In the case of TGATTGCA, the binding signal is 11.2 upbm affinity estimate (log intensity, higher = more binding, comparable within an allelic series).

TTCATAAA: the binding signal was 11.7 upbm affinity estimate (log intensity, higher = more binding, comparable within an allelic series).

For the sequence ACGTTGGG, the binding signal is 9.64 upbm affinity estimate (log intensity, higher = more binding, comparable within an allelic series).

Regarding TAAAGTGA, the binding signal is 11.4 upbm affinity estimate (log intensity, higher = more binding, comparable within an allelic series).

In the case of AGGTGGGG, the binding signal was 9.81 upbm affinity estimate (log intensity, higher = more binding, comparable within an allelic series).

As to AGGGGCTC, the binding signal is 9.46 upbm affinity estimate (log intensity, higher = more binding, comparable within an allelic series).

For TCCAGGGA, the binding signal is 9.68 upbm affinity estimate (log intensity, higher = more binding, comparable within an allelic series).

For CCTACTCG, the binding signal was 9.59 upbm affinity estimate (log intensity, higher = more binding, comparable within an allelic series).

Turning to CGGGCCAG, the binding signal was 9.73 upbm affinity estimate (log intensity, higher = more binding, comparable within an allelic series).

Consider TCGGGCCA, for which the binding signal is 9.72 upbm affinity estimate (log intensity, higher = more binding, comparable within an allelic series).

For CCCCCCTC, the binding signal is 9.54 upbm affinity estimate (log intensity, higher = more binding, comparable within an allelic series).

In the case of AGATTAAA, the binding signal is 11.2 upbm affinity estimate (log intensity, higher = more binding, comparable within an allelic series).

For ACGATAAA, the binding signal was 11.8 upbm affinity estimate (log intensity, higher = more binding, comparable within an allelic series).

Consider CTTATAAA, for which the binding signal is 11.2 upbm affinity estimate (log intensity, higher = more binding, comparable within an allelic series).

GAGGGTCC: the binding signal was 9.32 upbm affinity estimate (log intensity, higher = more binding, comparable within an allelic series).

For GCAGCGCC, the binding signal was 9.72 upbm affinity estimate (log intensity, higher = more binding, comparable within an allelic series).

For CCCCCCAC, the binding signal was 9.4 upbm affinity estimate (log intensity, higher = more binding, comparable within an allelic series).

Take CTATAGAA: the binding signal was 11.1 upbm affinity estimate (log intensity, higher = more binding, comparable within an allelic series).

Take CACGCGGG: the binding signal was 9.49 upbm affinity estimate (log intensity, higher = more binding, comparable within an allelic series).

Consider CCGGGTAC, for which the binding signal is 9.61 upbm affinity estimate (log intensity, higher = more binding, comparable within an allelic series).

Take CTGCCTCC: the binding signal is 9.67 upbm affinity estimate (log intensity, higher = more binding, comparable within an allelic series).

For the sequence CACAATTA, the binding signal was 11.7 upbm affinity estimate (log intensity, higher = more binding, comparable within an allelic series).

Turning to CGGAGCCC, the binding signal is 9.44 upbm affinity estimate (log intensity, higher = more binding, comparable within an allelic series).

With AGCCGTGG, the binding signal was 9.58 upbm affinity estimate (log intensity, higher = more binding, comparable within an allelic series).

Turning to CTGCATAA, the binding signal is 11.2 upbm affinity estimate (log intensity, higher = more binding, comparable within an allelic series).

In the case of CCTCTCCA, the binding signal is 9.69 upbm affinity estimate (log intensity, higher = more binding, comparable within an allelic series).

Take CCTGCCGC: the binding signal was 9.31 upbm affinity estimate (log intensity, higher = more binding, comparable within an allelic series).

GCGTCGCC: the binding signal was 9.48 upbm affinity estimate (log intensity, higher = more binding, comparable within an allelic series).

For the sequence ATTTAATA, the binding signal was 12.4 upbm affinity estimate (log intensity, higher = more binding, comparable within an allelic series).

Consider CCCTGCGG, for which the binding signal was 9.6 upbm affinity estimate (log intensity, higher = more binding, comparable within an allelic series).

Take CCTCCCAG: the binding signal was 9.59 upbm affinity estimate (log intensity, higher = more binding, comparable within an allelic series).

Take ATCTTTAA: the binding signal is 11.4 upbm affinity estimate (log intensity, higher = more binding, comparable within an allelic series).

Turning to ATTTGTTC, the binding signal is 11 upbm affinity estimate (log intensity, higher = more binding, comparable within an allelic series).

As to CGTTAAAG, the binding signal was 11.3 upbm affinity estimate (log intensity, higher = more binding, comparable within an allelic series).

As for CTCCACGC, the binding signal is 9.6 upbm affinity estimate (log intensity, higher = more binding, comparable within an allelic series).

Consider CCCAGGTC, for which the binding signal was 9.58 upbm affinity estimate (log intensity, higher = more binding, comparable within an allelic series).

CGCGGGAG: the binding signal is 9.43 upbm affinity estimate (log intensity, higher = more binding, comparable within an allelic series).

On to GGAGAACC, for which the binding signal was 9.52 upbm affinity estimate (log intensity, higher = more binding, comparable within an allelic series).

On to AGTAATAA, for which the binding signal is 12.3 upbm affinity estimate (log intensity, higher = more binding, comparable within an allelic series).

A further assay concerns the target HOXA2 (Homo sapiens, UniProt O43364 129-215, R185K). The assay can be described thus: PBM; 200 nM protein, PBS. Particulars: dsDNA, one strand shown.
As for AGGTGGGG, the binding signal was 10.4 upbm affinity estimate (log intensity, higher = more binding, comparable within an allelic series).

As to CACGCGGG, the binding signal is 10.2 upbm affinity estimate (log intensity, higher = more binding, comparable within an allelic series).

As to CGGAGCCC, the binding signal was 10.2 upbm affinity estimate (log intensity, higher = more binding, comparable within an allelic series).

For the sequence CCTGCCGC, the binding signal is 9.96 upbm affinity estimate (log intensity, higher = more binding, comparable within an allelic series).

Regarding CCCTGCGG, the binding signal was 10.3 upbm affinity estimate (log intensity, higher = more binding, comparable within an allelic series).

In the next assay the target is HOXD13 (Homo sapiens, UniProt P35453 263-343). The assay can be described thus: PBM; 200 nM protein, PBS. Particulars: dsDNA, one strand shown.
HOXD13 (Homo sapiens, UniProt P35453 263-343), sequence (P35453 263-343): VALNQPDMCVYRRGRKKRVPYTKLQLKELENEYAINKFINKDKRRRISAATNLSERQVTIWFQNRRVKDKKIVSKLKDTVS
In the case of AGGGGCTC, the binding signal is 9.68 upbm affinity estimate (log intensity, higher = more binding, comparable within an allelic series).

TCGGGCCA: the binding signal was 9.44 upbm affinity estimate (log intensity, higher = more binding, comparable within an allelic series).

For the sequence CCCCCCTC, the binding signal is 9.09 upbm affinity estimate (log intensity, higher = more binding, comparable within an allelic series).

For the sequence ACGATAAA, the binding signal is 10.8 upbm affinity estimate (log intensity, higher = more binding, comparable within an allelic series).

As to CTTATAAA, the binding signal is 11.8 upbm affinity estimate (log intensity, higher = more binding, comparable within an allelic series).

In the case of GCAGCGCC, the binding signal was 9.61 upbm affinity estimate (log intensity, higher = more binding, comparable within an allelic series).

Turning to CCCCCCAC, the binding signal is 9.3 upbm affinity estimate (log intensity, higher = more binding, comparable within an allelic series).

As to CTGCCTCC, the binding signal was 9.62 upbm affinity estimate (log intensity, higher = more binding, comparable within an allelic series).

In the case of AGCCGTGG, the binding signal is 9.7 upbm affinity estimate (log intensity, higher = more binding, comparable within an allelic series).

For the sequence ATTTAATA, the binding signal is 11.9 upbm affinity estimate (log intensity, higher = more binding, comparable within an allelic series).

For CCCTGCGG, the binding signal was 9.44 upbm affinity estimate (log intensity, higher = more binding, comparable within an allelic series).

Regarding GGAGAACC, the binding signal is 9.46 upbm affinity estimate (log intensity, higher = more binding, comparable within an allelic series).

The target in the next assay is MSX2 (Homo sapiens, UniProt P35548 130-214). Nature of the assay: PBM; 200 nM protein, PBS. The conditions noted are these: dsDNA, one strand shown.
MSX2 (Homo sapiens, UniProt P35548 130-214), sequence (P35548 130-214): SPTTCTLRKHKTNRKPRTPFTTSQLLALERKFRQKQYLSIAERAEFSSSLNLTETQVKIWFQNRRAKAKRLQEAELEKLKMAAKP
CGGGCCAG: the binding signal is 9.56 upbm affinity estimate (log intensity, higher = more binding, comparable within an allelic series).

As to TCGGGCCA, the binding signal was 9.63 upbm affinity estimate (log intensity, higher = more binding, comparable within an allelic series).
